# Test results: PubChem BioAssay (NCI)
# This is part of a sample that, as a whole, favours compounds with a hit. Of some 79,000 tested, about 15% had one in any assay. Active and inactive are the calls of the source. No stated cut-off is given here; in the data, active means growth inhibition above about 70%; inactive means the rest.
# Test: NCI Yeast Anticancer Drug Screen. Data for the cln2 rad14 strain (AID 165);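 further: 0% = growth equal to vehicle treated cultures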
# Details: S. cerevisiae cln2 rad14 strain, at 50.0 µM, active compounds read high
# Procedure, shortened: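 Growth inhibition, relative to vehicle-treated controls, is the read-out. The test organism is a yeast strain with defined genetic alterations, cln2 rad14.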
row,SMILES,growth inhibition
1,O=CC=C(c1ccccc1)c1ccccc1,39.1% (inactive)
2,FC(F)(F)c1nc2nc(Cl)c(Cl)nc2n1CCCN1CCOCC1,-1.1% (inactive)
3,BrCC[P+](c1ccccc1)(c1ccccc1)c1ccccc1,73.8% (active)
4,N#CSc1ccc(S(N)(=O)=O)cc1,41.4% (inactive)
5,O=[N+]([O-])c1ccc2nc3ccccc3cc2c1,0.1% (inactive)
6,O=C(NC(Nc1ccc(F)c(Cl)c1)(C(F)(F)F)C(F)(F)F)C(C(F)(F)F)C(F)(F)F,88% (active)
7,O=C(/C=C\c1ccc(Cl)cc1Cl)c1cccs1,-29.9% (inactive)
8,O=C(NCCCCNCCCNC(=O)c1cc(-c2ccccc2)nc2ccccc12)c1cc(-c2ccccc2)nc2ccccc12,97.6% (active)
9,NC(=NCc1ccccc1)N/N=C\c1ccnc2ccccc12,21.1% (inactive)
10,CCCCN(CCCC)CCSc1ccc(Cl)cc1,79.4% (active)
11,COc1cc(C2C3=C(COC3=O)Oc3cc4c(cc32)OCO4)ccc1O (centres undefined),34.2% (inactive)
12,C#CCCCc1ccccc1,18.1% (inactive)
13,CCc1ccc(NS(=O)(=O)c2ccccc2)c([N+](=O)[O-])c1,47.5% (inactive)
14,COc1ccc(C2c3cc4c(cc3OC(C)(O)C2C)OCO4)c(OC)c1 (centres undefined),89.3% (active)
15,COC(=O)c1ccc(CCC2=CC(=O)C(Br)=CC2=O)cc1,38.7% (inactive)
16,NNC(=O)CCc1ccc2ccc3ccccc3c2c1,24.6% (inactive)
17,Cn1c2ccccc2c(=O)c2cc(NC(=O)CCCCC(=O)Nc3ccc4c(c3)c(=O)c3ccccc3n4C)ccc21,-12.1% (inactive)
18,CC(CC(C)(C)[N+](C)(C)C)[N+](C)(C)C (centres undefined),90.8% (active)
19,CC1CCN(CCC(=O)c2ccc(Cl)cc2)CC1,73.6% (active)
20,CCCCCCCCCCCCCCC(C(=O)[O-])[n+]1ccccc1 (centres undefined),95.8% (active)

row,SMILES,growth inhibition
1,CNC1C(OC2C(OC3C(O)C(O)C(N=C(N)N)C(O)C3N=C(N)N)OC(C)C2(O)CO)OC(CO)C(O)C1O (centres undefined),81.8% (active)
2,O=C(O)c1ccccc1-c1ccccc1C(=O)Nc1ccc2c(c1)Cc1ccccc1-2,92.3% (active)
3,O=[N+]([O-])c1cccc2nc3ccccc3c(NCCCN3CCOCC3)c12,98.4% (active)
4,C=CC(C)(O)CCC1C(=C)C(O)CC2C(C)(C)CCCC12C (centres undefined),16.7% (inactive)
5,CN1c2ccc(Cl)cc2C(=O)NC1c1ccc([N+](=O)[O-])s1 (centres undefined),91% (active)
6,[O-][n+]1c2ccc(O)cc2nc2ccc(Br)cc21,49% (inactive)
7,O=C1c2ccccc2-c2nc3ccccc3nc21,3.35% (inactive)
8,CCCCN1C(=O)N(c2ccc(OCC)cc2)C2N(CCCC)C1C(C)(C)C2(C)C (centres undefined),21.1% (inactive)
9,CO[C@H]1C[C@](C)(O)Cc2cc3c(c(O)c21)C(=O)c1c(O)cc2c(c1C3=O)O[C@@H]1O[C@@]2(C)[C@H](O)[C@@H](N(C)C)[C@@H]1O,21.9% (inactive)
10,COc1cc2c(cc1[N+](=O)[O-])C(=O)C(Br)(Br)CCC2,90% (active)
11,O=C1OC(CCl)CN1/N=C/c1ccc([N+](=O)[O-])o1 (centres undefined),47.1% (inactive)
12,CN(C)CCOc1ccc2c(c1)C/C(=C/c1ncc([N+](=O)[O-])n1C)C2=O,77.9% (active)
13,CCCCCCCCCCCCCCCCCCN(C)CC(COP(=O)([O-])OCC[N+](C)(C)C)OC (centres undefined),89.8% (active)
14,CC(C)c1ccccc1NC(=O)/C(Cl)=C(\Cl)C(=O)O,51.6% (inactive)
15,O=[N+]([O-])C(=C(Sc1ccccc1)Sc1ccccc1)C(Cl)=C(Cl)Cl,32.8% (inactive)
16,C(=C\c1ccccc1)/COc1ccccc1C(N1CCOCC1)n1nc2ccccc2n1 (centres undefined),91.2% (active)
17,O=C1C(Nc2ccccc2)=C(Oc2ccccc2)C(=O)c2ccccc21,5.25% (inactive)
18,CCN(CC)CCN1C(=O)c2cccc3cc(OC)cc(c23)C1=O,-3.8% (inactive)
19,CN(C)Cc1cc(N=Nc2ccc(Cl)cc2)cc(CN(C)C)c1O,44% (inactive)
